This note sets out measurements from PubChem BioAssay (NCATS).

Experiment [1] is described as follows: qHTS drug screen for cell cycle checkpoint inhibitors in PARPi-resistant BRCA-mutant ovarian cancer cell lines. (AID 1963452; calls by dose curve). Conditions: PEO1/OlaR viability, CellTiter-Glo luminescence, 96 h, stronger effect = lower value. In a few lines:
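PEO1, PEO4 and PEO1/OlaR ovarian cancer cells, 600 per well, exposed 96 h at 37C to a dilution series. Viability read by CellTiter-Glo luminescence, normalized to DMSO and empty wells; activity summarized as Z-AUC.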
Background: qHTS replaces the single test concentration by a dilution series.

Experiment [2] can be described thus: qHTS profiling for inhibitors of Plasmodium falciparum proliferation (AID 504749). Further: potency means the concentration at half of the fitted maximal effect.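 On activity, negative = inhibition: 0% = DMSO vehicle and full inhibition = artemisinin control.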 On all read-outs here: nearly all actives have a fitted effect of over 60% in size. Conditions: P. falciparum in erythrocytes, SYBR Green DNA, 72 h; for activity, negative = inhibition: at 28.7 µM (top of the series). In a few lines:
(§1)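 Fluorescence of SYBR Green-bound parasite DNA, read at 485/535 nm, served as the growth measure. Infected erythrocytes were cultured with compound 72 h; artemisinin (0.29 uM) and DMSO wells defined the normalization range.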

Another experiment deals with 3D7. Described as above. The settings on record: P. falciparum in erythrocytes, SYBR Green DNA, 72 h; series mostly up to 28.7 µM. In a few lines:
as §1

The next experiment concerns 7G8. Described as above. Conditions: P. falciparum in erythrocytes, SYBR Green DNA, 72 h; series mostly up to 28.7 µM. In a few lines:
as §1

Another experiment relates to AA1029. The experiment is described as above. Conditions: P. falciparum in erythrocytes, SYBR Green DNA, 72 h; series mostly up to 28.7 µM. In a few lines:
as §1

The next experiment relates to AS120. Described as above. The settings on record: P. falciparum in erythrocytes, SYBR Green DNA, 72 h; series mostly up to 28.7 µM. In a few lines:
as §1

In another experiment the test system is ATS189. The experiment is described as above. The settings on record: P. falciparum in erythrocytes, SYBR Green DNA, 72 h; series mostly up to 28.7 µM. In a few lines: as §1
A further experiment has as its system ATS95. The experiment is described as above. Conditions: P. falciparum in erythrocytes, SYBR Green DNA, 72 h; series mostly up to 28.7 µM. In a few lines: as §1
Another experiment concerns C2A. The experiment is described as above. Conditions: P. falciparum in erythrocytes, SYBR Green DNA, 72 h; series mostly up to 28.7 µM. In a few lines: as §1
Experiment [3] has as its target Cytochrome P450 3A4 (Homo sapiens) (UniProt P08684). In words: qHTS for inhibitors of CYP3A4 against the NCATS DSHEA and TCM libraries (AID 1919971).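 Further: on the % scale 0 is the no-effect control and ±100 the full control effect; inhibition lowers luminescence from luciferin made by CYP3A4.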 The settings on record: recombinant CYP3A4 enzyme activity, luminescence qHTS; series mostly up to 34.1 µM. In a few lines:
(§2)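 Substances were tested against enzyme with a pro-luciferin substrate; minus-enzyme wells served as background. After NADPH-initiated oxidation (30-45 min, RT), light was generated with P450-Glo reagent.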

Experiment [4] deals with Cytochrome P450 2D6 (Homo sapiens) (UniProt P10635). Kind of experiment: qHTS for inhibitors of CYP2D6 against the NCATS DSHEA and TCM libraries (AID 1919972). Further: on the % scale 0 is the no-effect control and ±100 the full control effect. The settings on record: CYP2D6 enzymatic inhibition, luminescence qHTS; series mostly up to 34.1 µM. In a few lines: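 qHTS, concentration–response format with most substances from 19.5 nM. CYP2D6 + pro-luciferin substrate, 15 min with compound, then 1x NADPH regen, 30–45 min RT dark. Glo detection 30 min, luminescence. Quinidine control.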

Experiment [5] addresses Cytochrome P450 2C9 (Homo sapiens) (UniProt P11712). In words: qHTS for inhibitors of CYP2C9 against the NCATS DSHEA and TCM libraries (AID 1919973).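 Further: luminogenic pro-luciferin CYP2C9 substrate turned into luciferin with NADPH regeneration; on the % scale 0 is the no-effect control and ±100 the full control effect.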 The settings on record: recombinant CYP2C9 enzyme activity, luminescence; series mostly up to 34.1 µM. In a few lines:
as §2

Experiment [6] can be described thus: KB-3-1 P-gp reporter qHTS against the NCATS DSHEA and TCM libraries (AID 1919975). Further: 0% is about no effect. The settings on record: KB-3-1 parental cells, CellTiter-Glo luminescence viability, 72 h; series mostly up to 26.1 µM. In a few lines: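 Cell viability by CellTiter-Glo luminescence following ~72 h compound exposure (concentration-response). Uses parental, non-P-gp-overexpressing KB-3-1 line, 500 cells/well in DMEM/10% FBS, attached ~4 h before dosing.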

The nature of experiment [7]: qHTS Counterscreen for compound interference against the NCATS DSHEA and TCM libraries (AID 1919978).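 Further: compounds preincubated with 1 µM D-luciferin or buffer before detection reagent; % of control where 0% means no effect.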 The settings on record: firefly luciferase detection reagent interference, luminescence. In a few lines: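 With 1 uM D-luciferin or phosphate buffer only, compounds at final 19.5 nM–39.8 uM were incubated for 15 min at room temperature. Luciferase detection reagent was then added, and luminescence was measured after a further 30 min at room temperature.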

A short description of experiment [8]: Dual reporter qHTS for agonist of Pregnane X Receptor (hPXR) against the NCATS DSHEA and TCM libraries: Fluorescence readout (AID 1920058). Further: 0% is about no effect. Conditions: PXR dual reporter cells; series mostly up to 40 µM. In a few lines:
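Fluorescence read-out for cell viability: CellTiter-Fluor, 1 h at 37 °C, Ex/Em 405/540 nm. This followed ~24 h treatment of hPXR-Luc HepG2 cells with substances in agonist mode.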

For experiment [9], the target named is Nuclear receptor subfamily 1 group I member 2 (Homo sapiens) (UniProt O75469). Kind of experiment: Dual reporter qHTS for agonist of Pregnane X Receptor (hPXR) against the NCATS DSHEA and TCM libraries: Luminescence readout (AID 1920059). Further: 0% is about no effect. The settings on record: hPXR dual reporter cells, luciferase luminescence agonist; series mostly up to 40 µM. In a few lines:
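hPXR-LucHepG2 cells in phenol red-free DMEM with 5% charcoal-stripped FBS, 2000 cells/well, attached 5 h, then exposed 24 h at 37C to compounds; rifampicin as positive agonist control (2.8 nM–92 uM). Luciferase luminescence read.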

Experiment [10] has the same target. In words: Dual reporter qHTS for antagonist of Pregnane X Receptor (hPXR) against the NCATS DSHEA and TCM libraries: Luminescence Readout (AID 1920060).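 Further: HepG2 cells carrying hPXR luciferase reporter stimulated with rifampicin at 2 µM; 0% is about no effect.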 The settings on record: hPXR dual reporter cells, luciferase luminescence, antagonist mode; series mostly up to 40 µM. In a few lines:
(§3)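 hPXR-Luc HepG2 cells exposed 24 h at 37 C to compounds with 2 uM rifampicin in antagonist mode; luciferase luminescence measured by ONE-Glo, with CellTiter-Fluor viability read beforehand.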

Experiment [11] in a line: Dual reporter qHTS for antagonist of Pregnane X Receptor (hPXR) against the NCATS DSHEA and TCM libraries: Fluorescence Readout (AID 1920061). Further: 0% is about no effect. Conditions: PXR dual reporter cells, antagonist mode; series mostly up to 40 µM. In a few lines:
as §3

Experiment [12] has as its target Cytochrome P450 1A2 (Homo sapiens) (UniProt P05177). In words: qHTS for inhibitors of CYPIA2 against the NCATS DSHEA and TCM libraries (AID 1919976). Further: on the % scale 0 is the no-effect control and ±100 the full control effect. The settings on record: recombinant CYP1A2 enzyme activity, luminescence; series mostly up to 37 µM. In a few lines:
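Luminescence read-out: pro-luciferin converted to D-luciferin by CYP1A2, detected with P450-Glo reagent after 30 min RT. Enzyme plus substrate got compounds for 15 min RT; NADPH regeneration solution (final 1x) started a 30-45 min reaction, light-protected.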

Where [13] appears, read: measured here: PEO1 parental Z-AUC.

Values joined by “and” are separate entries in the source; they are usually repeats but may differ in a detail not shown here. Equal entries are not always repeated. Records with an inconclusive call do not appear. Active and inactive are the calls of the source. Unless noted, the call rests on the fitted dose curve; in most records, active means well fitted curve in the direction sought with a large enough effect; inconclusive means small, poorly fitted or top-dose-only effect, or another doubt; inactive means no such curve, though single readings can be large; an effect the other way counts as inactive or inconclusive.

Chain of Nuclear receptor subfamily 1 group I member 2 (Homo sapiens) (O75469 whole entry, looked up): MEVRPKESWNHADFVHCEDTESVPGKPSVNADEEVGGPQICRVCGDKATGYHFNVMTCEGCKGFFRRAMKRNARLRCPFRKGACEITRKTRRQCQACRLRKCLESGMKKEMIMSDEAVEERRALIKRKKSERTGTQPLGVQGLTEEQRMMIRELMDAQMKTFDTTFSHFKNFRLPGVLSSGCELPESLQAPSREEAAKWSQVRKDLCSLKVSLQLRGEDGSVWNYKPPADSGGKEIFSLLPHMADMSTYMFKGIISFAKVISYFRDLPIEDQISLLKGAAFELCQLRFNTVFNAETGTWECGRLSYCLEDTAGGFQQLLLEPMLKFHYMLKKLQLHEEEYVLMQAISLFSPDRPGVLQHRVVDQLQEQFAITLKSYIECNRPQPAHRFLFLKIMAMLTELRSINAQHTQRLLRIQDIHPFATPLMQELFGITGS
Chain of Cytochrome P450 3A4 (Homo sapiens) (P08684 whole entry, looked up): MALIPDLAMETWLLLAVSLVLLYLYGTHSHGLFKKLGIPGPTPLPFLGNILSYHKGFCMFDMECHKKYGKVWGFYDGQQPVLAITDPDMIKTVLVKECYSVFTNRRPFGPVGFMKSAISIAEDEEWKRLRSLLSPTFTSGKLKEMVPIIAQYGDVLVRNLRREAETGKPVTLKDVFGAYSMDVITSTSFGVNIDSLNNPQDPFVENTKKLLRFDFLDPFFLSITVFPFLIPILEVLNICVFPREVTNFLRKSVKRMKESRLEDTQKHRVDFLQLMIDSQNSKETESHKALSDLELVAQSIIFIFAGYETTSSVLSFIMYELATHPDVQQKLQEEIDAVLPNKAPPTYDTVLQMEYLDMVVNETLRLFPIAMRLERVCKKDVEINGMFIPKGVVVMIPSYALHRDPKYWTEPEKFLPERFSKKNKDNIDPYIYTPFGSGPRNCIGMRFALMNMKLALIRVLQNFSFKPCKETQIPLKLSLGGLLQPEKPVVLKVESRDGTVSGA
Chain of Cytochrome P450 2D6 (Homo sapiens) (P10635 whole entry, looked up): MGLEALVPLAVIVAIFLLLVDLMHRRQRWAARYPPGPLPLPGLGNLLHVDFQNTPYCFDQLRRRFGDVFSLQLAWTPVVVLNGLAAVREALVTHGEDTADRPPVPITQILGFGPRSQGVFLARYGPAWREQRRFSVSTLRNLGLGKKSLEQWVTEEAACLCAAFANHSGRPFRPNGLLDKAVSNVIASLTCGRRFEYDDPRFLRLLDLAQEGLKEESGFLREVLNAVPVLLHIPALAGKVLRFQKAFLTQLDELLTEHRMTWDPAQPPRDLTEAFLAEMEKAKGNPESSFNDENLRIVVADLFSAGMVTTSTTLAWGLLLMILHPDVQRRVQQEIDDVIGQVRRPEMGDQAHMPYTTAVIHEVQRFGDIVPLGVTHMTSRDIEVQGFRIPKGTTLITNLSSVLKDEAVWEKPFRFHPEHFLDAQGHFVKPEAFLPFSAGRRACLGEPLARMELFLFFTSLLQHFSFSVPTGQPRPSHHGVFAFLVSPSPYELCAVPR
Chain of Cytochrome P450 2C9 (Homo sapiens) (P11712 whole entry, looked up): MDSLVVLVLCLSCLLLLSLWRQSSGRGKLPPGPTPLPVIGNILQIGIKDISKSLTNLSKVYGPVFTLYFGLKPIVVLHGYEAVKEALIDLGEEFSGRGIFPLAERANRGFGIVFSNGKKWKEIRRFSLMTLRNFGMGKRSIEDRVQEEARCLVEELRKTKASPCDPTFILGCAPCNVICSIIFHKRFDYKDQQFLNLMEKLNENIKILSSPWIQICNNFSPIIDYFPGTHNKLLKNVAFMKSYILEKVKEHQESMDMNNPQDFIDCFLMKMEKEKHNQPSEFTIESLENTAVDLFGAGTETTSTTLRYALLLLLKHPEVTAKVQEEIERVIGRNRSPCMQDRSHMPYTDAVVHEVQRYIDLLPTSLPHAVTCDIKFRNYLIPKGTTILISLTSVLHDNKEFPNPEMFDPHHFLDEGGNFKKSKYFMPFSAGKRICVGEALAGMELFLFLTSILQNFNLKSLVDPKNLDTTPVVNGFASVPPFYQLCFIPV
Chain of Cytochrome P450 1A2 (Homo sapiens) (P05177 whole entry, looked up): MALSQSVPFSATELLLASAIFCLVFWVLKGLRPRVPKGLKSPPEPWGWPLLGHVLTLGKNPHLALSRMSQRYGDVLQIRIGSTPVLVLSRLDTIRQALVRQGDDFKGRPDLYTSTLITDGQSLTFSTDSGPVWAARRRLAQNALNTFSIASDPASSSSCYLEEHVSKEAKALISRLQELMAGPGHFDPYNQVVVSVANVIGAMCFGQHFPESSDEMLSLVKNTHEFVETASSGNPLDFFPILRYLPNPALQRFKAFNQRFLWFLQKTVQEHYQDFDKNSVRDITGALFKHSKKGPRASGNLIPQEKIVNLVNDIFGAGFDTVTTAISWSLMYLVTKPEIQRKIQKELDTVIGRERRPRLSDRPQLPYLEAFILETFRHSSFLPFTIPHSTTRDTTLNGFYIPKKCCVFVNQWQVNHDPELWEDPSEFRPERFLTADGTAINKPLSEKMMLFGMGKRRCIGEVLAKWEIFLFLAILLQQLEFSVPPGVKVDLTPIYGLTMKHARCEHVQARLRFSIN

On to `CCCCN(CCCC)CC(O)c1cc(Cl)cc2c1-c1ccc(Cl)cc1/C2=C/c1ccc(Cl)cc1` (configuration not stated), for which the Z-AUC was -0.171 (inactive) in experiment [1], -0.362 in experiment [1] (setting [13]) and -0.228 in experiment [1] (measured here: PEO4 Z-AUC). In addition, the Potency was 0.0251 µM (active) in experiment [2] (parasite line A); 0.0071 µM (active) in experiment [2] (parasite line B); 0.0158 µM (active) with 3D7; 0.0028 µM (active) with 7G8; 0.0141 µM (active) in the experiment on AA1029; 0.01 µM (active) with AS120. Besides, the Potency in the experiment on ATS189 was 0.0126 µM (active); in the experiment with ATS95, 0.0126 µM (active); in the experiment with C2A, 0.0447 µM (active).

For `CCC(=O)c1ccc(O)cc1`, the results for the activity, negative = inhibition in [2] (parasite line A) and in [2] (parasite line B) were 12.2% (inactive) and 2.42% (inactive), respectively. In addition, the Potency entry with 3D7, in the experiment with 7G8, with AA1029, with AS120, in the experiment on ATS189 and with ATS95 was “inactive” in each case. Besides, the Potency result with C2A was “inactive”.

With `CCN(CC)CCCC(C)Nc1c2ccc(Cl)cc2nc2ccc(OC)cc12` (configuration not stated), the results for the Z-AUC in experiment [1], in [1] (setting [13]) and in [1] (measured here: PEO4 Z-AUC) were -0.243 (inactive), -1.15 and -1.09, respectively.

Take `CCN(CC)CCNC(=O)c1c(C)[nH]c(/C=C2\C(=O)Nc3ccc(F)cc32)c1C`: the Z-AUC in experiment [1] was -0.535 (inactive); in experiment [1] (setting [13]) it was -0.162; in experiment [1] (measured here: PEO4 Z-AUC), -0.0779. Also, the Potency was 6.31 µM (active) in experiment [2] (parasite line A); 8.91 µM (active) in experiment [2] (parasite line B); 8.91 µM (active) in the experiment on 3D7; 3.98 µM (active) in the experiment with 7G8; 8.91 µM (active) in the experiment on AA1029; 7.08 µM (active) with AS120. In addition, the Potency in the experiment with ATS189 was 8.91 µM (active); in the experiment on ATS95, 7.08 µM (active); with C2A, 11.2 µM (active).

For `NC(N)=NCCC[C@H](N)C(=O)O`, the outcome in [3], in [4], in experiment [5], in [6], in experiment [8] and in experiment [9] was inactive. Besides, the outcome in [10] and in experiment [11] was inactive. For the same compound, in experiment [7], the max response is -2.87% (inactive).

For `O=C1O[C@H]([C@@H](O)CO)C(O)=C1O`, the result in [3], in experiment [4], in experiment [5], in [6], in experiment [12] and in experiment [8] was inactive. Further, the result in [9] and in experiment [11] was inactive. Also, the max response in [7] is -0.0092% (inactive). Further, the activity, negative = inhibition is 10.5% (inactive) in experiment [2] (parasite line A) and 5.51% (inactive) in experiment [2] (parasite line B). The Potency entry in the experiment with 3D7, with 7G8, with AA1029, with AS120, in the experiment on ATS189 and with ATS95 was “inactive” throughout. In addition, the Potency result with C2A is “inactive”.

For the compound `O=C(Oc1ccccc1C(=O)O)c1ccccc1O`, the values for the activity, negative = inhibition in experiment [2] (parasite line A) and in [2] (parasite line B) were 0.597% (inactive) and 10.5% (inactive), respectively. The Potency entry with 3D7, in the experiment on 7G8, in the experiment on AA1029, with AS120, with ATS189 and with ATS95 was “inactive” each time. Also, in the experiment on C2A, the Potency entry was “inactive”.

`CC[C@H]1CN2CCc3cc(OC)c(OC)cc3[C@@H]2C[C@@H]1C[C@H]1NCCc2cc(OC)c(OC)cc21`: the Z-AUC was -0.485 (inactive) in [1], -0.835 in experiment [1] (setting [13]) and -0.876 in experiment [1] (measured here: PEO4 Z-AUC).

As for `CC1=C(/C=C/C(C)=C/C=C/C(C)=C/C(=O)O)C(C)(C)CCC1`, the results for the Z-AUC in experiment [1], in experiment [1] (setting [13]) and in experiment [1] (measured here: PEO4 Z-AUC) were -0.215 (inactive), 0.0467 and 0.421, respectively. Further, the values for the activity, negative = inhibition in experiment [2] (parasite line A) and in [2] (parasite line B) were 11.8% (inactive) and -26.7% (inactive), respectively. Further, the Potency result with 3D7, in the experiment on 7G8, in the experiment on AA1029, in the experiment with AS120, in the experiment on ATS189 and in the experiment on ATS95 was “inactive” each time. In addition, the Potency entry in the experiment with C2A was “inactive”.

As to `Cc1c(O)cccc1C(=O)N[C@@H](CSc1ccccc1)[C@H](O)CN1C[C@H]2CCCC[C@H]2C[C@H]1C(=O)NC(C)(C)C`, the Z-AUC is -0.819 (inactive) in experiment [1], -0.979 in experiment [1] (setting [13]) and -1.07 in experiment [1] (measured here: PEO4 Z-AUC). Moreover, the Potency in experiment [2] (parasite line B) was 7.94 µM (active); in the experiment on 3D7, 12.6 µM (active); with AS120 it was 10 µM (active). Moreover, the Potency entry in the experiment with C2A is “inactive”.

For `O=C1Nc2ccc(Cl)cc2[C@@](C#CC2CC2)(C(F)(F)F)O1`, the Z-AUC in experiment [1] was -0.995 (inactive) and -0.662 (inactive); in experiment [1] (setting [13]), -0.432 and 0.539; in experiment [1] (measured here: PEO4 Z-AUC), -0.62 and -0.612.
